# Results taken from PubChem BioAssay (Tox21).
# Several values for one entry are separate records, joined by “and”; a condition that tells them apart may be missing. Equal values may be shown once. Inconclusive results are not listed. Where a call stands in place of a potency, no number is given. A number with no mark means an inactive call. Activity calls are given as the source filed them. Calls follow the shape of the dose curve; as a rule, active = well fitted cell-killing curve with a large enough effect in the repeat runs; inconclusive = weak or mixed curves, or effect the other way; inactive = flat fitted curve, though single readings scatter.
# How the values were obtained:
# [1] = cAMP Responsive Elements (CRE) small molecule antagonists, cell-based qHTS assay: qHTS cell viability counter screen (AID 2060913); conditions: CRE-bla HEK293T viability, CellTiter-Glo luminescence, 5 h; series mostly up to 92.4 µM; also: nearly all actives have a fitted effect of over 40% in size
# How it was run: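 Cytotoxicity read in the same wells as the CRE-bla HEK293T antagonist assay: after 3 h compound with 0.25 uM NKH477 final and 2 h beta-lactamase substrate, CellTiter-Glo luminescence measured.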
# [2] = cAMP Responsive Elements (CRE) small molecule agonists, cell-based qHTS assay: qHTS cell viability counter screen (AID 2060914); conditions: CRE-bla HEK293T viability, CellTiter-Glo luminescence, 5 h; series mostly up to 92.4 µM;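 also: viability read after 3 h of compound exposure; nearly all actives have a fitted effect of over 50% in size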
# How it was run: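 HEK 293T CRE-bla; DMEM + 10% dialyzed FBS, 25 mM HEPES; 18 h pre-incubation; compound 3 h, 37 °C/5% CO2; CellTiter-Glo added after reporter read; luminescence after 30 min RT.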
# Potency is read from the fitted curve at half-maximal effect.
SMILES,Potency [1],Potency [2],"viability change, negative = cytotoxic [1]","activity change, negative = cytotoxicity [2]"
CCN(CC)CCc1nc(-c2ccccc2)no1,inactive,inactive,–,–
O=C(Oc1ccccc1)c1ccccc1C(=O)Oc1ccccc1,inactive,inactive,–,–
CCCCc1ccc(N)cc1,inactive,inactive,–,–
CCCCCCCCCCCCCCCCCCOS(=O)(=O)O,inactive,inactive,–,–
CCN(CC)c1ccc(C=O)c(O)c1,inactive,inactive,–,–
CC1CC(O)CC(C)(C)C1 (stereo not given),inactive,inactive,–,–
Nc1cc(=O)[nH]c(N)n1,inactive,inactive,–,–
N[C@H](C(=O)O)[C@@H](O)c1ccc(O)c(O)c1,inactive,inactive,–,–
Cc1ccc(C2OC[C@@H]3OC(c4ccc(C)cc4)O[C@H]([C@H](O)CO)[C@@H]3O2)cc1 (stereo not given in full),inactive,inactive,–,–
[Cl][Nd]([Cl])[Cl],inactive,inactive,–,–
CCCCCCCOC(=O)CCC,inactive,inactive,–,–
COC(=O)c1ccc(NC(C)=O)cc1OC,inactive,inactive,–,–
Cc1scc2c1N(C(=O)CN1CCN(C)CC1)c1ccccc1NC2=O,inactive,inactive,–,–
O=C(CCNNC(=O)c1ccncc1)NCc1ccccc1,inactive,inactive,–,–
Brc1ccccc1-c1ccccc1,inactive,inactive,–,–
CC(C)C(=O)Nc1cccc(C(F)(F)F)c1,inactive,inactive,–,–
Cc1ncc[nH]1,inactive,inactive,–,–
Cc1cc(O)c2c(c1)C(=O)c1cc(O)cc(O)c1C2=O,inactive,inactive,–,–
CN(C)C(=N)N=C(N)N,inactive,inactive,–,–
CC/C=C\CCOC(C)OCC (stereo not given),inactive,inactive,–,–
c1ccc(-c2ccccc2-c2ccccc2)cc1,inactive,inactive,–,–
O=C(O)CCc1nc2ccccc2[nH]1,inactive,inactive,–,–
CC(CO)(CO)C(=O)O,inactive,inactive,–,–
NC(N)=NC(=O)c1nc(Cl)c(N)nc1N,inactive,inactive,–,–

SMILES,Potency [1],Potency [2],"viability change, negative = cytotoxic [1]","activity change, negative = cytotoxicity [2]"
CC(=O)OCC(=O)[C@@]1(OC(C)=O)[C@@H](C)C[C@H]2[C@@H]3C[C@H](F)C4=CC(=O)C=C[C@]4(C)[C@@]3(F)[C@@H](O)C[C@@]21C,inactive,inactive,–,–
CCCCCCC#CC(=O)OC,inactive,inactive,–,–
CCCCCCCCCCCC(=O)N(CC)CC,inactive,inactive,–,–
C[C@]12CC[C@@H]3c4ccc(O)cc4CC[C@H]3[C@@H]1CC[C@@H]2OC(=O)CCC1CCCC1,inactive,inactive,–,–
COc1cc(Nc2c(C#N)cnc3cc(OCCCN4CCN(C)CC4)c(OC)cc23)c(Cl)cc1Cl,inactive,inactive,–,–
C=C(C)c1cccc(C(C)(C)N=C=O)c1,inactive,inactive,–,–
O=C(O)c1cn(C2CC2)c2cc(N3CCNCC3)c(F)cc2c1=O,inactive,inactive,–,–
NC(=O)Cc1cccc(C(=O)c2ccccc2)c1N,inactive,inactive,–,–
CCC(C)(CCCC(C)C)OC(C)=O (stereo not given),inactive,inactive,–,–
CCOc1ccc2nc(N)sc2c1,inactive,inactive,–,–
c1ccc2cc3c4ccccc4c4ccccc4c3cc2c1,inactive,inactive,–,–
Cc1cccc2c1cc1ccc3cccc4ccc2c1c34,inactive,inactive,–,–
CC(=O)S[C@H](C(=O)N[C@H]1Cc2ccccc2[C@H]2CCC[C@@H](C(=O)O)N2C1=O)C(C)C,inactive,inactive,–,–
CS(=O)(=O)OCCCCOS(C)(=O)=O,inactive,inactive,–,–
CC(C)c1cccc(O)c1,inactive,inactive,–,–
COc1ccc(Cl)cc1C,inactive,inactive,–,–
CCC1Nc2cc(Cl)c(S(N)(=O)=O)cc2S(=O)(=O)N1 (stereo not given),inactive,inactive,–,–
O=C1CCC/C=C\CCCCCCCCCC1,inactive,inactive,–,–
CCCCCCCC(=O)N(C)C,inactive,inactive,–,–
CCCCCCCC/C=C\CCCCCCCC(=O)OCCOC(=O)CCCCCCC/C=C\CCCCCCCC,inactive,inactive,–,–
Oc1cccc(O)c1,inactive,inactive,–,–
O=C(c1ccccc1)c1ccc2n1CCC2C(=O)O (stereo not given),inactive,inactive,–,–
C/C(=C(\CCOP(=O)(O)O)SC(=O)c1ccccc1)N(C=O)Cc1cnc(C)nc1N,–,–,1.04% [at 8.39 µM],-13.5% [at 8.39 µM]
CCCCCC1C(=O)CCC1CC(=O)OC (stereo not given),inactive,inactive,–,–

SMILES,Potency [1],Potency [2],"viability change, negative = cytotoxic [1]","activity change, negative = cytotoxicity [2]"
SCCSCCS,inactive,inactive,–,–
CC(C)(C)N(CCO)CCO,inactive,inactive,–,–
CCOCCOCCO,inactive,inactive,–,–
COc1ccc2c(c1)c(CC(=O)O)c(C)n2C(=O)c1ccc(Cl)cc1,inactive,inactive,–,–
C=C(C)C(=O)Nc1ccc(Cl)c(Cl)c1,inactive,inactive,–,–
O=c1[nH][nH]c2ccccc12,inactive,inactive,–,–
Cc1cncc(C)c1,inactive,inactive,–,–
C=COCCCCO,inactive,inactive,–,–
CCCCCCCCCCCCCCCCCC(=O)OCC(CC)CCCC (stereo not given),inactive,inactive,–,–
CCCC=O,inactive,inactive,–,–
Oc1ccc2c(c1)Cc1ccccc1-2,inactive,inactive,–,–
Cc1cccc(N(C)C(=S)Oc2ccc3ccccc3c2)c1,inactive,inactive,–,–
NCCOCCN,inactive,inactive,–,–
CS(=O)(=O)c1ccc([C@@H](C[C@H]2CCC(=O)C2)C(=O)Nc2cnccn2)cc1Cl,inactive,inactive,–,–
CCCCCCCCCCCCOCCOS(=O)(=O)O,inactive,inactive,–,–
S=C([S-])NCCNC(=S)[S-].[Mn+2],inactive,inactive,–,–
CCCCC(CC)COS(=O)(=O)O (stereo not given),inactive,inactive,–,–
COc1ccc(-n2nc(CCC(=O)N(C)O)cc2-c2ccc(Cl)cc2)cc1,inactive,inactive,–,–
CC(C)=CC(=O)C=C(C)C,inactive,inactive,–,–
CC(=O)CC(=O)N(C)C,inactive,inactive,–,–
CC(C)Cc1ccc(CC(=O)O)cc1,inactive,inactive,–,–
CC(C)C[C@@H](N)C(=O)O,–,–,3.57% [at 18.9 µM],-6.51% [at 18.9 µM]
c1ccc2sc(SN(C3CCCCC3)C3CCCCC3)nc2c1,inactive,inactive,–,–
c1ccc(CCNc2nc(-c3ccccc3)cs2)cc1,inactive,inactive,–,–

SMILES,Potency [1],Potency [2],"viability change, negative = cytotoxic [1]","activity change, negative = cytotoxicity [2]"
Cn1cccc1,inactive,inactive,–,–
CC(C)(C)CC(C)(C)c1ccc(OCCOCC[N+](C)(C)Cc2ccccc2)cc1,27.3 µM (active) and 29.8 µM (active),54.4 µM (active) and 29.8 µM (active),–,–
CC(=O)OC[C@H]1O[C@@H](OC(C)=O)[C@H](OC(C)=O)[C@@H]1OC(C)=O,inactive,inactive,–,–
CCC(C)(C)C1CCC(=O)CC1,inactive,inactive,–,–
CC[C@H](C)[C@@H](C(=O)O)n1sc2ccccc2c1=O,inactive,inactive,–,–
Cc1ccc2c(c1)C(=O)OC2=O,inactive,inactive,–,–
O=C(c1ccccc1)c1cccc(O)c1,inactive,inactive,–,–
CC(=O)OCCC(C)CC(C)(C)C (stereo not given),inactive,inactive,–,–
CC(=O)c1nccs1,inactive,inactive,–,–
O=C(O)CCN(C1(C(=O)NO)CCCC1)S(=O)(=O)c1ccc(Oc2ccc(F)cc2)cc1,inactive,inactive,–,–
c1ccc2n[nH]nc2c1,inactive,inactive,–,–
CC(=O)Nc1ccc(S(=O)(=O)Nc2cc(C)on2)cc1,inactive,inactive,–,–
N#Cc1ccc(C/C(=N/NC(=O)Nc2ccc(OC(F)(F)F)cc2)c2cccc(C(F)(F)F)c2)cc1,inactive,inactive,–,–
Nc1ccc(N)c(Cl)c1,inactive,inactive,–,–
CC(C)C(O)(c1ccc(OC(F)(F)F)cc1)c1cncnc1 (stereo not given),inactive,inactive,–,–
Cc1occc(=O)c1OC(=O)C(C)C,inactive,inactive,–,–
CCN(CCCc1ccccc1)CCCc1ccccc1,inactive,inactive,–,–
C[C@H](N)[C@H](O)c1cccc(O)c1,inactive,inactive,–,–
O=C(c1ccccc1)C1CCCCC1,inactive,inactive,–,–
C/C=C(\C)C(=O)OCCc1ccccc1,inactive,inactive,–,–
C[C@@H]1C[C@H]2[C@@H]3C[C@H](F)C4=CC(=O)C=C[C@]4(C)[C@@]3(F)[C@@H](O)C[C@]2(C)[C@@]1(O)C(=O)CO,inactive,inactive,–,–
CCOC(=O)/C=C/c1ccccc1,inactive,inactive,–,–
N#CCCN(CCO)CCO,inactive,inactive,–,–
NCCNCCNCCNCCN,inactive,inactive,–,–

SMILES,Potency [1],Potency [2],"viability change, negative = cytotoxic [1]","activity change, negative = cytotoxicity [2]"
CC(=O)OCC(=O)[C@H]1CC[C@H]2[C@@H]3CCC4=CC(=O)CC[C@]4(C)[C@H]3CC[C@]12C,inactive,inactive,–,–
OCC#CCO,inactive,inactive,–,–
Nc1ncnc2c1ncn2Cc1c(F)cccc1Cl,inactive,inactive,–,–
O=C(O)CCSSCCC(=O)O,inactive,inactive,–,–
NC(=O)NS(=O)(=O)c1ccc(N)cc1,inactive,inactive,–,–
O=C(CCc1ccc(O)cc1)c1c(O)cc(O)cc1O,inactive,inactive,–,–
CCCc1c(OCCCCc2nn[nH]n2)ccc(C(C)=O)c1O,inactive,inactive,–,–
CCN(CC)CCNC(=O)c1cc(S(C)(=O)=O)ccc1OC,inactive,inactive,–,–
CCCCCCNC(=O)n1cc(F)c(=O)[nH]c1=O,inactive,inactive,–,–
O=S(=O)(c1ccccc1)c1ccc(Cl)cc1,inactive,inactive,–,–
c1ccc(CC2=NCCN2)cc1,inactive,inactive,–,–
CCCC(CCC)(C(=O)OCC)C(=O)OCC,inactive,inactive,–,–
CC(C)(C)OCC1CO1 (stereo not given),inactive,inactive,–,–
CCc1cccc(C)c1N,inactive,inactive,–,–
c1cnc2cc3c(cc2n1)C1CNCC3C1,inactive,inactive,–,–
CC(=O)OC[C@H]1O[C@@H](n2ncc(=O)[nH]c2=O)[C@H](OC(C)=O)[C@@H]1OC(C)=O,inactive,inactive,–,–
CC12CCC(C1)C(C)(C)C2O (stereo not given),inactive,inactive,–,–
CN1CCN(CCCN2c3ccccc3Sc3ccc(Cl)cc32)CC1,inactive,inactive,–,–
CC(=O)N[C@@H](CCC(N)=O)C(=O)O,inactive,inactive,–,–
CC(C)C1CCC(O)CC1 (stereo not given),inactive,inactive,–,–
CCOCOCC,inactive,inactive,–,–
C=C(C)C1CC=C(C)C(O)C1 (stereo not given),inactive,inactive,–,–
CC(=O)Nc1nnc(S(N)(=O)=O)s1,inactive,inactive,–,–
O=c1ccc2ccccc2o1,inactive,inactive,–,–
